About 83,000 compounds went through this panel and 20% of them were active in at least one assay; those are over-represented in the sample as a whole.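 Testing used 96-well plates and a 48-hour single-concentration exposure. Example: -40 means 40% of the starting cells died.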 Calls of active or inactive are those of the source. The calls were made as follows: active = growth percent below 10; inactive = the rest.
Each compound was assayed on HL-60(TB) leukemia (assay: NCI-60 one-dose screen, 48 h (100 = growth as untreated, 0 = no growth, -100 = all killed)). Conditions: 10 µM unless noted.
Cc1cc(C)cc(NC(=O)Cn2cc(COn3nnc4ccccc43)nn2)c1 was tested, and the growth was 92.6% (inactive).
In the case of COc1cc(OC)c2c3nc4cc(C)c(C)cc4nc3n(CCN(C)C)c2c1, the growth is reported as 52.9% (inactive).
In the case of CCCSc1nc(NCCc2c[nH]c3ccccc23)c(C#N)c(-c2ccc(F)cc2)n1, the growth is reported as 54.2% (inactive).
For O=C(c1cc2cc(OCCCN3CCC3)ccc2[nH]1)N1C[C@@H](CCl)c2c1cc(OCc1ccccc1)c1ccccc21, the growth was -33.7% (active).
For COc1ccc2[nH]cc(-c3cc(N)n4nc(-c5cn(C)c6ccccc56)cc4n3)c2c1, the growth was -40.7% (active).
